RGS8-Gao reg: regulators of human RGS8-Galphao interaction. P09471. multiplexed bead flow cytometry, RGS8-Galphao binding; actives lie on both sides. response (percent of control binding), % at 10 µM. hit rate 0.34% among 220,000; in the data active means response below about 60% or above about 140%; inactive means in between;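 further: Galphao activated as the GDP aluminium fluoride complex binding bead-coupled RGS8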
Target sequence (P09471 whole entry, looked up): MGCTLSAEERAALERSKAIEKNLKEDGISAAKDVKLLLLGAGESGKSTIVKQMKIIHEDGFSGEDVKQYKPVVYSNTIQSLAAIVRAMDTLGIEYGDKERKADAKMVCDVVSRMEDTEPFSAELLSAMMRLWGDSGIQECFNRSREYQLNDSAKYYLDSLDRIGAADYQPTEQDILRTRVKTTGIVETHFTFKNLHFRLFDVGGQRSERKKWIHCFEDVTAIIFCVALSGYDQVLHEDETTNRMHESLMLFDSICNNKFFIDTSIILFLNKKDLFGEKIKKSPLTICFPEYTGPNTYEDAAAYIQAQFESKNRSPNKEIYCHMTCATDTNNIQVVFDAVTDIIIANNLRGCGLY
Avidin fluor: compound fluoresces at 488/530 nm on avidin beads | compound fluorescence 488/530 nm, flow cytometry; stronger effect = higher value | fluorescence (KMESF) at 10 µM | hit rate 0.38% among 220,000 | AID 1775; in the data active means fluorescence above about 47
RGS16-Gao: modulates binding between human RGS16 and Galphao | bead-based flow cytometry RGS16-Galphao binding, fluorescence; actives lie on both sides | hit rate 0.38% among 220,000 | binding response (% of control), % at 10 µM; call rule not given here;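 further: Galphao activated by GDP with aluminum fluoride before binding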
Target sequence (O15492 whole entry, looked up): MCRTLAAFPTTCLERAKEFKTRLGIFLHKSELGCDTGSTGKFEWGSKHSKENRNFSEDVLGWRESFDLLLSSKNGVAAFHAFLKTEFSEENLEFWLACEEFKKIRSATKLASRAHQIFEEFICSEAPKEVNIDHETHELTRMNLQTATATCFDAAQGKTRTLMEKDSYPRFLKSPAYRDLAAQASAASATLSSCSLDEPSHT
Target sequence (P09471 whole entry, looked up): as the sequence (P09471 whole entry, looked up) above
GSH bead fluor: compound fluoresces at 488/530 nm on GSH beads. GSH beads flow cytometry, compound fluorescence 488/530 nm; stronger effect = higher value. fluorescence (KMESF) at 10 µM. hit rate 0.25% among 190,000; in the data active means fluorescence above about 89;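 further: glutathione beads carrying GST-tagged Bcl family fusion proteins plus one bare bead set; values are compound well signal with DMSO vehicle wells as background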
RGS4-Gao reg: modulates binding of RGS4 to human Galphao. Multiplexed bead flow cytometry; actives lie on both sides. binding response (% of control), % at 10 µM. hit rate 0.33% among 220,000; in the data active means binding response below about 49% or above about 150%; inactive means in between;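 further: fluorescent Galphao activated with aluminum fluoride binding bead-coupled RGS4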
RGS7-Gao: modulates binding of RGS7 to human Galphao; P09471; Multiplexed bead flow cytometry; actives lie on both sides; binding response (% of control), % at 10 µM; hit rate 0.35% among 220,000; AID 1439; in the data active means binding response below about 49% or above about 150%; inconclusive means no clear call, values can overlap the other calls; inactive means in between;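 further: fluorescent Galphao held in activated GDP-AlF4 state binding bead-coupled RGS7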
Numbers without * were called inactive; ? = inconclusive; / = not tested or not shown; [ ] = remark or other dose. Shown are actives, neighbours in structure and some others; about 1.2% of the full set was active somewhere.

SMILES | RGS8-Gao reg | Avidin fluor | RGS16-Gao | GSH bead fluor | RGS4-Gao reg | RGS7-Gao
CCOc1ccccc1N1CCN(C(=O)c2ccncc2)CC1 | 101 | 38 | 102 | 13 | 102 | 103
CCOC(=O)N1CCC(NC(=O)c2cnc3n(c2=O)CCS3)CC1 | 2.7* | -2 | -13* | 18 | -14* | -21*
O=[N+]([O-])c1ccc2oc(C3CCCCC3)nc2c1 | 102 | 10 | 104 | 10 | 101 | 100
Cc1cc2cc(C)c3nnc(SCC(=O)N4CCc5ccccc54)n3c2cc1C | 12* | -2 | 1.3* | 23 | 22* | 14*
COc1ccc(NC(=O)Cn2nnc(-c3ccccc3NC(=O)c3ccco3)n2)cc1 | 103 | 35 | 103 | 14 | 106 | 105
CN1CCN(C(=O)c2cnn3c(C(F)(F)F)cc(-c4cccs4)nc23)CC1 | 104 | 3 | 107 | 24 | 100 | 99
CN1CC(=O)N(CC(=O)NCc2ccc3c(c2)OCO3)C1=O | 105 | 8 | 106 | 283* | 102 | 100
O=[N+]([O-])c1ccc(/C=C/C2=NN(c3ccccc3)C(c3ccco3)C2)cc1 (stereo not drawn) | 111 | 186* | 223*[activator] | 83 | 285*[activator] | 246*[activator]
Cc1occc1C(=O)NN=C1C2CC3CC(C2)CC1C3 | 101 | 8 | 103 | 105* | 101 | 100
COc1ccc(CN2CCNC(=O)C2CC(=O)N2CCc3ccccc3C2)c(OC)c1 (stereo not drawn) | 108 | 10 | 117 | 18 | 105 | 104
CCCCCCCC(=O)NNC(=O)CC(=O)Nc1ccccc1C(=O)O | 102 | 18 | 106 | 18 | 101 | 103
N#Cc1ccc(NC(=O)Nc2cccc(C#N)c2)cc1 | 96 | 5 | 88 | / | 90 | ?
O=c1cc2oc3cc(O)c(O)cc3c(-c3ccccc3O)c-2cc1O | 87 | 2 | 86 | / | 90 | ?
O=C(CN1CCN(Cc2ccc(Cl)cc2)C1=O)NCCCN1CCN(c2ccc(F)cc2)CC1 | 95 | 17 | 97 | 24 | 95 | 97
Cc1ccc(-n2c(C)nn(Cc3ccc([N+](=O)[O-])cc3)c2=O)cc1 | 99 | 9 | 104 | 14 | 100 | ?
CCCCCOC(=O)CSc1n[nH]c(=O)[nH]c1=O | 102 | 9 | 103 | 273* | 100 | 99
CN(NS(=O)(=O)c1ccc(Br)cc1)c1nc(C(F)(F)F)nc2ccccc12 | 95 | 8 | 75 | 10 | 100 | 99
CCCCOC(=O)Nc1cc(Cl)ccc1C | 103 | 8 | 103 | 17 | 102 | 100
Fc1cccc(COc2ccccc2C(=S)N2CCCC2)c1 | 99 | 12 | 103 | 14 | 101 | 100
O=C(Nc1ccc2c(c1)OCO2)N1CCN(C(=O)C2CCCO2)CC1 (stereo not drawn) | 100 | 30 | 99 | 25 | 102 | 100
Cc1ccc(C(=O)O)cc1NC(=O)c1cccs1 | 102 | 7 | 98 | 95* | 98 | 95
O=C(N[C@@H](Cc1ccccc1)C(=O)OCc1ccccc1)c1nc[nH]c1C(=O)NC(c1ccccc1)c1ccccc1 | 100 | 7 | 101 | 18 | 100 | 94
CN(CCO)C(=O)c1cccc2c1-c1ccccc1C2=O | 99 | 8 | 103 | 259* | 100 | 104
COc1ccc(CCN(C)Cc2ccc(OC)c(OCc3ccccc3)c2)cc1OC | 106 | 50* | 106 | 32 | 106 | 127
COC(=O)C(C(=O)OC)c1ccccc1[N+](=O)[O-] | 100 | 7 | 102 | 272* | 102 | 100
SMILES | RGS8-Gao reg | Avidin fluor | RGS16-Gao | GSH bead fluor | RGS4-Gao reg | RGS7-Gao
O=C1NC(=O)C(CC(=O)N(c2ccccc2)C2(C(=O)NC3CCCC3)CCCCC2)N1 (stereo not drawn) | 101 | 52* | 102 | 29 | 102 | 111
O=C(COc1ccc(Cl)cc1)Nc1ccccc1C(=O)NCc1ccco1 | 102 | 21 | 108 | 26 | 101 | 100
O=C1COc2ccc(C(=O)COC(=O)c3ccc4ccccc4n3)cc2N1 | 103 | 6 | 106 | 12 | 101 | 102
COc1ccc(NC(=O)CCNS(=O)(=O)c2ccc3c(c2)c(=O)n(C)c(=O)n3C)cc1 | 100 | 69* | 106 | 24 | 106 | 138
COc1ccc(CCNC(=O)/C=C/c2cc(OC)c(OC)c(OC)c2)cc1OC | 97 | 73* | 99 | 15 | 119 | ?
O=C(/C=C/c1cc([N+](=O)[O-])ccc1OC(F)F)NCc1ccc(F)cc1 | 101 | 7 | 105 | 265* | 100 | 97
O=C(Nc1ccc2c(c1)OCO2)N1CCN(c2ncc(C(F)(F)F)cc2Cl)CC1 | 104 | 8 | 100 | 257* | 103 | 105
O=C(Nc1ccccc1-c1ccccc1)NC1CCN(CC(=O)N2CCOCC2)CC1 | 100 | 7 | 98 | 19 | 102 | 100
CC(=O)Nc1ccc(OCC(O)Cn2nc(C)c(C(C)=O)c2C)cc1 (stereo not drawn) | 98 | 73* | 103 | 24 | 108 | 149
COc1ccc(C2C(C(=O)NC(C)C)c3ccccc3C(=O)N2C)cc1OC (stereo not drawn) | 97 | 54* | 86 | 48 | 110 | 118
COc1ccccc1NS(=O)(=O)c1ccc(OC)c(OC)c1 | 104 | 113* | 98 | 22 | 106 | 126
O=C(NCCCn1ccnc1)c1cc(S(=O)(=O)N2CCOCC2)ccc1F | 98 | 22 | 99 | 12 | 99 | 100
O=C(/C=C/c1cc([N+](=O)[O-])ccc1OC(F)F)NCc1ccc(Cl)cc1 | 106 | 8 | 114 | 264* | 107 | 104
CC1=C(C)CC(C(=O)Nc2ccc(C(N)=O)cc2)C(C(=O)O)C1 (stereo not drawn) | 99 | 13 | 99 | 23 | 96 | 97
N/C(=N\OC(=O)c1ccc(Cl)cc1Cl)c1ccccc1 | 105 | 11 | 102 | 80 | 98 | 101
O=S(=O)(N1CCCCC1)n1nnc2ccccc21 | 101 | 49* | 103 | 10 | 103 | 107
CSc1c[n+]2c(n1C)CCC2 | 101 | 52* | 108 | 11 | 106 | 113
Cc1nn(CC(=O)O)c(=O)c2ccccc12 | 104 | 7 | 107 | 263* | 108 | 108
CC1(CCl)N([O-])C2=C(CCCC2)[N+]1=O (stereo not drawn) | 99 | 8 | 97 | / | 101 | ?
O=C(Cn1cc2c(n1)CCCC2)Nc1cc(-c2cccc(Cl)c2)no1 | 103 | 7 | 106 | 19 | 103 | 99
Cn1c(=O)c2c(nc(N3CCc4ccccc4C3)n2Cc2ccccc2F)n(C)c1=O | 102 | 31 | 102 | 11 | 100 | 100
CCOCC(=O)Nc1cccc(C(=O)OCC)c1 | 104 | 11 | 108 | 35 | 99 | 96
CCc1ccc(OCc2nnc(SCCN3CCOCC3)n2C)cc1 | 103 | 9 | 106 | 260* | 99 | 104
